Screens as filed in PubChem BioAssay.
Tgondii IFNg – inhibitors of Toxoplasma gondii growth with IFN-gamma. hit rate 3.8% among 69,000. Toxoplasma gondii growth in IFN-gamma-treated host cells; active compounds read low. activity change, negative = inhibition, % (test concentration not listed); in the data active = activity change below about -70%, passing the limit was not always enough;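 note: host cells are HeLa cells infected with Toxoplasma gondii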
Each line names hits and unclear results; the compound was inactive in the other large screens; ! = a repeat was not active. The entries come from a sample that favours hits as a whole.

C[C@@H]1O[C@@H](O[C@H]2C[C@@H](O)[C@]3(CO)C4C(CC[C@]3(O)C2)[C@@]2(O)CC[C@H](C3=CC(=O)OC3)[C@@]2(C)C[C@H]4O)[C@H](O)[C@H](O)[C@H]1O (stereo partly drawn)	Tgondii IFNg -77.6
c1cncc(CN2CC3(CCNCC3)CC2COCC2CC2)c1 (stereo not drawn)	none
CC(Cc1ccccc1F)NCCCC(=O)N(C)C (stereo not drawn)	none
O=C(Nc1ccc(C(F)(F)F)cc1)c1cc2cccnc2n(Cc2ccccc2F)c1=O	none
CS(=O)(=O)CC(=O)N1CCCC2(CCNC2)C1 (stereo not drawn)	none
C/C(=C\c1csc(C)n1)[C@H]1C[C@@H]2O[C@]2(C)CCC[C@H](C)[C@H](O)[C@@H](C)C(=O)C(C)(C)[C@H](O)CC(=O)O1	Tgondii IFNg -74.9
CN1CCN(C)C2(CCN(c3cc(NCCO)ncn3)CC2)C1	none
Cc1nc(CN2CCOCC23CCNCC3)cs1	none
CN1C[C@@H](NC(=O)C2CC2)C2OCCCC21 (stereo partly drawn)	none
c1csc(CN2CCN(CC3CC3)c3ncccc3C2)c1	none
Cc1cc(Br)ccc1NC(=O)c1cc2cccnc2n(Cc2ccccc2F)c1=O	none
CCc1ccccc1NC(=O)c1cc2cccnc2n(Cc2ccccc2F)c1=O	none
CN1CCO[C@H]2CN(S(=O)(=O)c3cccnc3)C[C@@H]2C1	none
CCNC(=O)[C@H]1O[C@@H](n2cnc3c(N)ncnc32)[C@H](O)[C@@H]1O	none
CCCCCNC(=O)c1cc2cccnc2n(Cc2ccc(F)cc2)c1=O	none
COc1ccc(N2C(=O)NC(=O)C3(Cc4cccc(F)c4N4CCC(c5ccccc5)CC43)C2=O)cc1 (stereo not drawn)	Tgondii IFNg -99
CC(=O)Nc1ccccc1NC(=O)CNC(C)Cc1ncccc1C (stereo not drawn)	none
C=CCN1CCN(Cc2csc(C)n2)Cc2cccnc21	none
CCn1nc(C)c(CNC(C)Cc2cccc(F)c2)c1C (stereo not drawn)	none
Cc1ccc(CN2CCOC3CNCC[C@@H]32)o1 (stereo partly drawn)	none
CCc1ccc(NC(=O)c2cc3cccnc3n(Cc3ccc(Cl)cc3)c2=O)cc1	none
O=C(c1cccc(Cl)c1)C1CCCN(C2CCCCC2)C1 (stereo not drawn)	none
CC(C)[C@]12O[C@H]1[C@@H]1O[C@]13[C@]1(O[C@H]1C[C@H]1C4=C(CC[C@@]13C)C(=O)OC4)[C@@H]2O	Tgondii IFNg -82.9
Cc1nccc2c1[nH]c1ccccc12	none
N#CCN1CCC2(CC1)C(=O)N(c1cncnc1)c1ccccc12	none
O=C(Nc1cccc(C(F)(F)F)c1)c1cc2cccnc2n(Cc2ccc(Cl)cc2)c1=O	none
Cc1c2ccncc2c(C)c2c1[nH]c1ccccc12	Tgondii IFNg -80
CC(=O)O[C@@H]1CC2C(C)(C)C(=O)C=C[C@]2(C)C2CC[C@]3(C)C(=CC(=O)O[C@H]3c3ccoc3)[C@@]21C (stereo partly drawn)	Tgondii IFNg -88
C[C@]12CC[C@H](OC3OC(O)C(O)C(O)C3O)C=C1CCC1C2CC[C@]2(C)[C@@H](c3ccc(=O)oc3)CC[C@]12O (stereo partly drawn)	Tgondii IFNg -79.8
C[C@@H]1CN2CCCC2CN1Cc1cnc(N2CCOCC2)nc1 (stereo partly drawn)	none
CC(NC(=O)c1cc2cccnc2n(Cc2ccc(F)cc2)c1=O)c1ccccc1 (stereo not drawn)	Tgondii IFNg -115.3
CC(=O)O[C@H]1C[C@@H](OC(C)=O)C(C)(C)C2C[C@@H](OC(C)=O)[C@]3(C)C(CC[C@@]4(C)[C@H](c5ccoc5)C(=O)[C@H]5O[C@]543)[C@]21C (stereo partly drawn)	none
CC(=O)OC1CN2CCC1CC2 (stereo not drawn)	none
Cc1ccc(CN2C[C@H]3COC[C@@]3(COCc3cccnc3)C2)o1	none
O=C(NCCC1=CCCCC1)c1cc2cccnc2n(Cc2ccccc2F)c1=O	none
COCC(C)NC(=O)c1cc2cccnc2n(Cc2ccc(F)cc2)c1=O (stereo not drawn)	none
O=C(NCCC1=CCCCC1)c1cc2cccnc2n(Cc2ccccc2)c1=O	none
NS(=O)(=O)c1ccc(CCNC(=O)c2cc3cccnc3n(Cc3ccc(F)cc3)c2=O)cc1	Tgondii IFNg -87.9
CC(C)(C)NC(=O)c1cc2cccnc2n(Cc2ccc(F)cc2)c1=O	none
O=C(NC1CCCC1)N1CC[C@H]2[C@@H]1CCN2Cc1ccccn1	none
CS(=O)(=O)N1CCc2c(CNc3ncccn3)cncc2C1	none
c1ccc(CCN2CCCC3(CCNC3)C2)cc1 (stereo not drawn)	none
c1ccc(OCC2CC3OCCN(Cc4cccs4)C3C2)nc1 (stereo not drawn)	none
Cc1ccc(CNC(=O)c2cc3cccnc3n(Cc3ccccc3)c2=O)cc1	none
c1cncc(CN2CCOCC3(CCC(Cn4cncn4)O3)C2)c1 (stereo not drawn)	none
Cc1cc(-c2cnc(N3CC4CC(C3)c3cccc(=O)n3C4)nc2-c2cccs2)on1 (stereo not drawn)	none
